The text below walks through data of PubChem BioAssay (NCI).

The panel holds about 83,000 compounds, 20% with a hit somewhere; the sample as a whole holds those more often.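 Percent growth is the endpoint: 0 to 100 indicates growth inhibition (40 means 60% inhibition), 0 means no net growth, and negative values indicate cell death.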 Values without a mark were called inactive. Activity calls are given as the source filed them. Rule for the calls: active = growth percent below 10; inactive = the rest.

Some test systems named below: DU-145 prostate; K-562 leukemia; MALME-3M melanoma; MDA-MB-231 breast; RXF 393 renal; SF-268 CNS; SF-295 CNS; SF-539 CNS; UACC-257 melanoma; M14 melanoma; HCT-15 colon; HT29 colon; SNB-75 CNS; SNB-19 CNS; U251 CNS; PC-3 prostate; SK-MEL-5 melanoma; UACC-62 melanoma; LOX IMVI melanoma; SK-MEL-28 melanoma.
Holding throughout (test): NCI-60 one-dose screen, 48 h (100 = growth as untreated, 0 = no growth, -100 = all killed)
Holding throughout (conditions): 10 µM unless noted

For the molecule `CCN1C(=O)N(CC)C2Nn3c(s/c(=C\c4cccc([N+](=O)[O-])c4)c3=O)=NC21` (stereo not given), the growth was 30.5% with DU-145 prostate; 19.9% in the assay with K-562 leukemia; 57.8% with MALME-3M melanoma; 30.7% in the assay with MDA-MB-231 breast; 25.4% in the assay on RXF 393 renal; 63.9% with SF-268 CNS. Also, the growth in the assay on SF-295 CNS is 31%; with SF-539 CNS, 12.8%; in the assay on UACC-257 melanoma, 77.5%; in the assay on M14 melanoma, 22.2%; in the assay with HCT-15 colon, 31.8%; in the assay with HT29 colon, 74.9%. Besides, the growth was 20% in the assay with SNB-75 CNS; 53.3% in the assay on SNB-19 CNS; 33.5% in the assay with U251 CNS; 35.8% in the assay with PC-3 prostate; 31.8% with SK-MEL-5 melanoma; 47% in the assay with UACC-62 melanoma. Also, the growth with LOX IMVI melanoma is 56.4%; in the assay on SK-MEL-28 melanoma, 57.3%.
`COc1cccc(-c2nc3sccn3c2-c2ccnc(NCCNS(=O)(=O)c3cccc(Cl)c3)c2)c1`: the growth is 44.1% in the assay with DU-145 prostate; 25.3% with K-562 leukemia; 63.2% in the assay with MALME-3M melanoma; 68.3% with MDA-MB-231 breast; 47.5% in the assay with RXF 393 renal; 42.7% in the assay with SF-268 CNS. Moreover, the growth in the assay on SF-295 CNS is 33.8%; in the assay with SF-539 CNS, 72.6%; in the assay with UACC-257 melanoma it was 58%; with M14 melanoma it was 48.4%; in the assay on HCT-15 colon it was 37.8%; in the assay on HT29 colon, 45.7%. The growth was 36.6% in the assay with SNB-75 CNS; 65% with SNB-19 CNS; 58.8% with U251 CNS; 20.2% with PC-3 prostate; 20.2% in the assay on SK-MEL-5 melanoma; 12.1% with UACC-62 melanoma. The values for the growth in the assay on LOX IMVI melanoma and with SK-MEL-28 melanoma were 46.7% and 68.4%, respectively.
For the molecule `O=C(CCCCCCN1CC(=O)N2[C@@H](c3ccccc3Cl)c3[nH]c4ccccc4c3C[C@H]2C1=O)NO`, the growth in the assay with DU-145 prostate was 77.2%; with K-562 leukemia, 25.7%; in the assay on MALME-3M melanoma, 21.9%; with MDA-MB-231 breast, 63.1%; in the assay with RXF 393 renal it was 61.3%; with SF-268 CNS, 89.9%. Also, the growth is 80.3% in the assay with SF-295 CNS; 60% in the assay with SF-539 CNS; 51.7% in the assay with UACC-257 melanoma; 49.3% in the assay with M14 melanoma; 97.5% in the assay with HCT-15 colon; 57.6% in the assay with HT29 colon. Besides, the growth is -1.06% (active) in the assay on SNB-75 CNS; 71.8% with SNB-19 CNS; 60.1% in the assay on U251 CNS; 61.8% in the assay with PC-3 prostate; 46.9% in the assay with SK-MEL-5 melanoma; 34% in the assay with UACC-62 melanoma. Besides, the growth with LOX IMVI melanoma was 14.7%; in the assay with SK-MEL-28 melanoma, 43.8%.
Turning to `COC(=O)[C@]12CC[C@@H](C)[C@H](C)[C@@H]1C1=CC[C@@H]3[C@@]4(C)C(C=O)=C[C@@](C)(CO)[C@@H]4[C@H](O)C[C@@]3(C)[C@]1(C)CC2`, the growth in the assay on DU-145 prostate is -30% (active); in the assay with K-562 leukemia, 6.68% (active); with MALME-3M melanoma it was -70.7% (active); in the assay on MDA-MB-231 breast, -47.6% (active); in the assay on RXF 393 renal, -82% (active); in the assay with SF-268 CNS it was -0.0873% (active). For the same molecule, the growth in the assay on SF-295 CNS was -15.6% (active); in the assay on SF-539 CNS, -44% (active); with UACC-257 melanoma it was -48.4% (active); in the assay on M14 melanoma it was -51.5% (active); in the assay with HCT-15 colon, -68.1% (active); with HT29 colon, -37.7% (active). In addition, the growth is 3.2% (active) in the assay with SNB-75 CNS; 24.4% in the assay with SNB-19 CNS; -19% (active) in the assay with U251 CNS; -0.105% (active) in the assay on PC-3 prostate; -85.7% (active) with SK-MEL-5 melanoma; -34.5% (active) in the assay on UACC-62 melanoma. Moreover, the growth in the assay with LOX IMVI melanoma is -97.9% (active); in the assay on SK-MEL-28 melanoma, -34.5% (active).
Take `C[C@H]1[C@H]2[C@H]3CC[C@@H]4[C@@]5(C)C/C(=C/c6cccnc6)C(=O)C(C)(C)[C@@H]5CC[C@@]4(C)[C@]3(C)CC[C@]23CO[C@]1(C)[C@@H](C(=O)/C=C\c1cccnc1)C3`: the growth in the assay with DU-145 prostate was -28.8% (active); with K-562 leukemia, 6.51% (active); in the assay with MALME-3M melanoma it was -33.5% (active); with MDA-MB-231 breast, -30.7% (active); with RXF 393 renal, -91.8% (active); with SF-268 CNS, 7.1% (active). Moreover, the growth in the assay on SF-295 CNS was 6.07% (active); with SF-539 CNS it was -32.4% (active); in the assay with UACC-257 melanoma, 13.2%; in the assay with M14 melanoma it was -20.1% (active); in the assay with HCT-15 colon, -15.3% (active); in the assay on HT29 colon, 26.4%. In addition, the growth in the assay with SNB-75 CNS was 32.7%; in the assay on SNB-19 CNS, 2.48% (active); in the assay with U251 CNS, -68% (active); in the assay on PC-3 prostate, -3.56% (active); in the assay with SK-MEL-5 melanoma it was -82.2% (active); with UACC-62 melanoma, -25.6% (active). Further, the values for the growth in the assay with LOX IMVI melanoma and in the assay with SK-MEL-28 melanoma were -85.2% (active) and -17.8% (active), respectively.
Regarding `N#Cc1c2c(nn(-c3ccccc3)c1=O)C(O)=C([N+](=O)[O-])C(c1ccccc1)C2` (stereo not given), the growth was 26.2% in the assay with DU-145 prostate; 41% in the assay with K-562 leukemia; 86.1% in the assay with MALME-3M melanoma; 71.1% with MDA-MB-231 breast; 49.7% in the assay with RXF 393 renal; 88% with SF-268 CNS. Further, the growth in the assay with SF-295 CNS is 98.9%; in the assay with SF-539 CNS, 83%; in the assay with UACC-257 melanoma it was 87.7%; in the assay with M14 melanoma it was 86.1%; in the assay with HCT-15 colon, 54.7%; in the assay on HT29 colon, 94.1%. Besides, the growth in the assay on SNB-75 CNS is 90.6%; with SNB-19 CNS, 84.2%; with U251 CNS, 57.7%; in the assay with PC-3 prostate, 80.5%; with SK-MEL-5 melanoma it was 92.9%; with UACC-62 melanoma, 84.6%. Further, the growth with LOX IMVI melanoma was 17.9%; with SK-MEL-28 melanoma, 96.4%.
As for `NC(N)=NN=C(c1ccccc1)c1ccccc1`, the growth in the assay with DU-145 prostate was 22.8%; in the assay on K-562 leukemia, 21.7%; in the assay on MALME-3M melanoma, 48.8%; with MDA-MB-231 breast, 59.6%; in the assay with RXF 393 renal, -28.4% (active); in the assay on SF-268 CNS, 46.1%. Moreover, the growth was 43% in the assay on SF-295 CNS; 19.3% in the assay with SF-539 CNS; 64.4% in the assay with UACC-257 melanoma; -6.76% (active) in the assay with M14 melanoma; 30.9% in the assay on HCT-15 colon; 11.7% in the assay with HT29 colon. The growth is -7.05% (active) in the assay on SNB-75 CNS; 47% in the assay with SNB-19 CNS; 32.1% in the assay with U251 CNS; 23.8% in the assay on PC-3 prostate; 3.67% (active) with SK-MEL-5 melanoma; 54.8% in the assay on UACC-62 melanoma. In addition, the figures for the growth in the assay on LOX IMVI melanoma and in the assay with SK-MEL-28 melanoma were 30.8% and 43.1%, respectively.
